Holding throughout (format): functional
Assay [1] has as its system Plasmodium falciparum. The assay can be described thus: GSK_TCMDC: Inhibition of Plasmodium falciparum 3D7 in whole red blood cells, using parasite LDH activity as an index of growth. Test compounds present at 2uM.
In assay [2] the test system is Plasmodium falciparum. The assay can be described thus: GSK_TCMDC: Inhibition of Plasmodium falciparum Dd2 in whole red blood cells, using parasite LDH activity as an index of growth. Test compounds present at 2uM.
For a further assay, the system named is HepG2. In words: GSK_TCMDC: Percent inhibition of human HepG2 cell line. Test compounds present at 10uM.

Turning to `OC(c1ccccc1)C1CN(CCc2ccccc2)CCC1(O)c1ccccc1` (stereo not drawn), the Inhibition amounted to 97% in the assay on Plasmodium falciparum [1], 92% in the assay with Plasmodium falciparum [2] and 0% in the assay with HepG2.
For `O=C(/C=C/c1ccc(Cl)c(Cl)c1)NCCCCN1CCCN(C(=O)Nc2ccc(C(F)(F)F)cc2)CC1` the same measures were 94%, 0% and 35%.
In the same order, the values of `CC(C)C(C(=O)Nc1ccc2c(c1)OCO2)c1ccc(Cl)cc1` (stereo not drawn) are 98%, 89% and 25%.
As for `CCN(CC)CCCOC(=O)c1ccc2c(c1)-c1ccc(C(=O)OCCCN(CC)CC)c3cccc-2c13.Cl`, the Inhibition came out at 98% with Plasmodium falciparum [1], 96% in the assay with Plasmodium falciparum [2] and 22% in the assay with HepG2.
Regarding `Fc1ccc2[nH]c(-c3cccc(-c4ccc(CNCc5ccccc5)cc4)c3)nc2c1.O=C(O)C(F)(F)F`, the Inhibition is given as 100% in the assay on Plasmodium falciparum [1], 89% with Plasmodium falciparum [2] and 27% in the assay on HepG2.
In the same order, the values of `CC1CN(Cc2csc(Nc3ccccc3)n2)CC(C)O1` (stereo not drawn) are 91%, 81% and 4%.
For `CC(C)C(=O)NC(c1cccs1)c1cc(Cl)c2cccnc2c1O` (stereo not drawn) the same measures were 91%, 91% and 23%.
In the same order, the values of `CCCCCCN1CCCN(Cc2ccc(C(=O)Nc3ccc(C(C)(C)C)cc3)cc2)CC1.O=C(O)C(F)(F)F` are 100%, 32% and 53%.
As to `CN1CCN(c2ccnc3ccc(NC(=O)Nc4cccc5ccccc45)cc23)CC1`, the Inhibition in the assay with Plasmodium falciparum [1] was 100%; in the assay with Plasmodium falciparum [2] it was 96%; with HepG2 it was 0%.
In the same order, the values of `CCCCCCC(C)c1cc(OCCN(CC)CC)c2c(c1)OC(C)(C)C=C2c1ccncc1.Cl` (stereo not drawn) are 90%, 71% and 14%.
In the same order, the values of `O=C(O)C(F)(F)F.O=S(=O)(NCCN1CCCC1)c1ccc(-c2ccc(CNCc3ccc(F)cc3)cc2)cc1` are 94%, 44% and 42%.

One may read the Inhibition as the relative decrease from the control value, in per cent. Lower therefore signals little suppression.

(Values after ChEMBL document CHEMBL1157539, “Thousands of chemical starting points for antimalarial lead identification” (Nature, 2010).)
